Hits are enriched below; roughly 8.1% of the tested compounds scored in any of these assays.
SW480 rereplic: DNA re-replication induction in SW480 cells; Potency, µM (doses to about 46.1 µM), hits mostly activators; AID 624297; SW480 DNA re-replication, Hoechst DNA content imaging, 48 h; 340,000 compounds, 1.8% hits; note: nearly all actives have a fitted effect of over 55% in size
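DNA re-replication was detected as more nuclei of elevated Hoechst intensity after 48 hr exposure to compound (23 nL pinned per well of 250 cells).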
KB-3-1 tox: KB-3-1 parental cell cytotoxicity; KB-3-1 viability, CellTiter-Glo ATP luminescence, 72 h; Potency, µM (top dose mostly 46.1 µM), hits mostly cytotoxic; 400,000 compounds, 1.4% hits; AID 1347075; note: nearly all actives have a fitted effect of over 60% in size
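Cytotoxicity measured as CellTiter-Glo luminescence after 72 h at 37 C. Compound titrations were pinned onto drug-naive KB-3-1 parental adenocarcinoma cells grown in DMEM with 10% FBS, and normalized data fitted to concentration-response curves.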
ELG1 DNA repair: inhibitors of ELG1-dependent DNA repair in HEK293T cells | 330,000 compounds, 2.3% hits | HEK293T ELG1-luciferase reporter, luminescence, 16 h; DNA damage induced by 5-fluorouridine | Potency, µM (top dose mostly 46.1 µM), hits mostly inhibitors; note: nearly all actives have a fitted effect of over 55% in size
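Cells (2,000 per well) received 5-fluorouridine plus test compound or DMSO and were incubated 16 hr at 37 °C, 5% CO2. Luciferase activity was read by luminescence 30 min after ONE-Glo addition; signal suppression marked inhibition of damage-induced ELG1 function.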
KB-V1 cytotox: kills drug-selected multidrug resistant KB-V1 cells. KB-V1 MDR cells viability, CellTiter-Glo, 72 h. Potency, µM (series often up to 46.1 µM), hits mostly cytotoxic. 400,000 compounds, 3.4% hits. AID 1347076; note: nearly all actives have a fitted effect of over 60% in size
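Drug-selected KB-V1 cells, grown in DMEM lacking phenol red with 10% FBS, receive compound titrations; after three days at 37 degrees C, surviving cell ATP is quantified by CellTiter-Glo luminescence and responses normalized and curve-fitted.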
MCF10A rereplic: inducers of DNA re-replication in MCF 10A breast cells; MCF 10A DNA re-replication, Hoechst nuclear intensity, 48 h; 350,000 compounds, 2.9% hits; Potency, µM (highest dose often 46.1 µM), hits mostly activators; note: nearly all actives have a fitted effect of over 50% in size
Each line names hits and unclear results; the compound was inactive in the other large screens; ! = not active in a repeat. Calls come from the whole dose curve; as a rule, active = well fitted curve in the direction sought with a large enough effect; inconclusive = small, poorly fitted or top-dose-only effect, or another doubt; inactive = no such curve, though single readings can be large; an effect the other way counts as inactive or inconclusive.

CCOC(=O)CC1(C)Oc2cc(Cl)ccc2N1S(=O)(=O)c1ccc(C)cc1 (stereo not given)	KB-3-1 tox 18µM, KB-V1 cytotox inconclusive (no result: SW480 rereplic, ELG1 DNA repair, MCF10A rereplic)
CCOc1ccccc1NC(=S)NCCCn1ccnc1	SW480 rereplic inconclusive, KB-V1 cytotox inconclusive, MCF10A rereplic 0.581µM
CCOC(=O)CNC(c1ccccc1)c1cc(Br)ccc1NC(C)=O (stereo not given)	SW480 rereplic 2.9µM
Cc1cc(C(=O)COc2ccccc2Cl)c(C)n1-c1ccc2c(c1)OCO2	SW480 rereplic inconclusive, KB-3-1 tox 18µM, ELG1 DNA repair inconclusive, KB-V1 cytotox 13µM, MCF10A rereplic inconclusive
COc1ccccc1N(CC(O)COc1ccccc1)S(=O)(=O)c1ccccc1 (stereo not given)	SW480 rereplic inconclusive, KB-V1 cytotox 13µM
Cn1nc(C(F)(F)F)c2cc(NC(=O)OCc3ccc(C(C)(C)C)cc3)sc21	ELG1 DNA repair inconclusive, MCF10A rereplic 15µM
CCc1ccc(NC(=O)CN2C(=O)C3(SCC(=O)N3c3ccccc3)c3ccccc32)cc1 (stereo not given)	none (no result: SW480 rereplic, ELG1 DNA repair, MCF10A rereplic)
CC(=O)N1c2ccc(S(=O)(=O)N3CCC(C(=O)NCc4ccccc4Cl)CC3)cc2CC1C (stereo not given)	ELG1 DNA repair 23µM
O=C(CCCn1c(=O)[nH]c2ccsc2c1=O)N1CCN(c2cccc(C(F)(F)F)c2)CC1	none (no result: SW480 rereplic, ELG1 DNA repair, MCF10A rereplic)
COc1ccc(C=CC(=O)c2cc(O)ccc2O)cc1	SW480 rereplic inconclusive, MCF10A rereplic inconclusive (no result: ELG1 DNA repair)
CC(=O)NCCNC(=O)c1ccc(Cn2c(=O)[nH]c3ccsc3c2=O)cc1	none
COC(=O)CSc1nc2ccc(NC(=O)c3ccccc3C(=O)N3CCOCC3)cc2s1	KB-V1 cytotox inconclusive
Cc1nc2nc(C)c(CCC(=O)NCCc3ccccc3)c(C)n2n1	KB-V1 cytotox inconclusive (no result: SW480 rereplic, ELG1 DNA repair, MCF10A rereplic)
Cc1nn(C)c(C)c1S(=O)(=O)N1CCCC(C(=O)N2CCN(c3ccc(Cl)cc3)CC2)C1 (stereo not given)	KB-3-1 tox 18µM, ELG1 DNA repair inconclusive
COc1ccc(-n2cnnc2SCC(=O)N(C)C2CCS(=O)(=O)C2)cc1 (stereo not given)	none
Cc1nc(-c2ccccc2)[nH]c(=O)c1Oc1ccc(Cl)cc1Cl	ELG1 DNA repair 8.2µM, KB-V1 cytotox inconclusive
COc1ccc(C(=O)NCc2c(C)nn(Cc3ccccc3)c2C)cc1S(=O)(=O)N1CCOCC1	SW480 rereplic inconclusive, KB-3-1 tox 6.5µM, ELG1 DNA repair inconclusive, MCF10A rereplic 15µM
Cc1ccc(-c2csc(NC(=O)c3cc([N+](=O)[O-])ccc3N3CCOCC3)n2)cc1	none
CCN(CC)C(=O)N1CCN(S(=O)(=O)c2c(C)cc(C)cc2C)CC1	SW480 rereplic inconclusive, MCF10A rereplic inconclusive
COC(=O)C1=C(C)OC(N)=C(C#N)C1c1ccccc1 (stereo not given)	none
Cc1n[nH]c(C)c1S(=O)(=O)N1CCCC(C(=O)N2CCN(c3ccc(Cl)cc3)CC2)C1 (stereo not given)	SW480 rereplic inconclusive, ELG1 DNA repair inconclusive, KB-V1 cytotox inconclusive
COc1cccc(CN(C)CC(O)COc2cc(Cl)ccc2Cl)c1 (stereo not given)	none
Cc1ccccc1-c1nc2cc(NC(=O)COc3ccc(F)cc3)ccc2o1	none (no result: SW480 rereplic, ELG1 DNA repair, MCF10A rereplic)
Cc1ccc(NC(=O)c2cnc(N3CCN(c4ccccn4)CC3)c3ccccc23)c(Br)c1	SW480 rereplic inconclusive, KB-3-1 tox inconclusive, ELG1 DNA repair inconclusive, KB-V1 cytotox inconclusive, MCF10A rereplic 18.4µM
O=C(NCc1ccc(Cl)cc1)c1ccc(Cn2cc(C(F)(F)F)ccc2=O)cc1	KB-V1 cytotox 16.4µM
CC(C)N1CCC(C)(C(=O)Nc2ccc(-n3cccc3)cc2)C1 (stereo not given)	none (no result: SW480 rereplic, ELG1 DNA repair, MCF10A rereplic)
CCc1ccc(NC(=O)N(C2CCCCC2)C(C)c2cccnc2)cc1 (stereo not given)	ELG1 DNA repair inconclusive, KB-V1 cytotox 21µM
O=C(C[n+]1csc2ccccc21)c1ccc(O)c(O)c1	none (no result: SW480 rereplic, ELG1 DNA repair, MCF10A rereplic)
CSc1nc2ncncc2[nH]1	none (no result: ELG1 DNA repair)
CCOC(=O)N1CCC(NC(=O)c2c(C)nn(-c3ccc(C)cc3)c2-n2cccc2)CC1	KB-3-1 tox inconclusive, KB-V1 cytotox 7.3µM (no result: SW480 rereplic, ELG1 DNA repair, MCF10A rereplic)
Cc1ccccc1N=Cc1cc2c(cc1O)OC(N)=C(C#N)C2c1ccccc1 (stereo not given)	SW480 rereplic inconclusive, ELG1 DNA repair inconclusive, KB-V1 cytotox inconclusive, MCF10A rereplic 18µM
CN(C)S(=O)(=O)c1cc(NC(=O)CNCc2ccc(F)cc2)ccc1Cl	KB-3-1 tox inconclusive, ELG1 DNA repair inconclusive, KB-V1 cytotox inconclusive
